In PubChem BioAssay AID1159580 (chemical genetic matrix, 2015):
Where “and” joins values, the source holds several entries; their conditions need not be identical. Identical values can stand only once. Out of some 5,500 compounds screened, about 2,000 (36%) were called active. Roughly 18% stayed inconclusive and do not appear here. No stated cut-off is given here; in the data, active means normalized growth mostly below about 0.91 (no sharp cut-off); inconclusive means no clear call, values can overlap the other calls; inactive means mostly above about 0.92. This is one part of the list.

Experiment: chemical genetic growth profiling, strain panel (AID 1159580);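 further: tested at 20 µM; growth read once vehicle control cultures reached saturation at 30 °C; 1 = growth at the plate median or of vehicle wells; lower values mean less growth of the strain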
Details: S. cerevisiae deletion strains, growth OD

Measured: normalized growth

CCCCCCCCCCCCCCCC(=O)OC/C=C(C)/C=C/C=C(C)/C=C/C1=C(C)CCCC1(C)C
inactive: locus YAL013W, strain DEP1, active compounds read low 0.994 | locus YAL021C, strain ccr4, active compounds read low 1.04 | locus YAL026C, strain drs2, active compounds read low 1.02 | locus YAL030W, strain snc1, active compounds read low 1.03 | locus YBL061C, strain skt5, active compounds read low 1.02 | locus YBR009C, strain hhf1, active compounds read low 0.995 | locus YBR021W, strain FUR4, active compounds read low 0.977 | locus YBR023C, strain chs3, active compounds read low 1 | locus YBR171W, strain sec66, active compounds read low 1.02 | locus YBR229C, strain ROT2, active compounds read low 0.992 | locus YBR231C, strain swc5, active compounds read low 0.931 | locus YBR279W, strain paf1, active compounds read low 1.01 | locus YCL011C, strain gbp2, active compounds read low 1 | locus YCL016C, strain dcc1, active compounds read low 1 | locus YCL029C, strain bik1, active compounds read low 0.999 | locus YCL069W, strain vba3, active compounds read low 1.01 | locus YCR088W, strain abp1, active compounds read low 1.02 | locus YDL005C, strain med2, active compounds read low 1.03 | locus YDL035C, strain GPR1, active compounds read low 0.978 | locus YDL040C, strain nat1, active compounds read low 1.01 | locus YDL074C, strain BRE1, active compounds read low 1 | locus YDL101C, strain DUN1, active compounds read low 0.993 | locus YDL185W, strain tfp1, active compounds read low 0.992 | locus YDL192W, strain arf1, active compounds read low 0.994 | locus YDR001C, strain nth1, active compounds read low 1.02 | locus YDR069C, strain doa4, active compounds read low 1 | locus YDR101C, strain arx1, active compounds read low 1.02 | locus YDR137W, strain rgp1, active compounds read low 1.03 | locus YDR150W, strain NUM1, active compounds read low 1 | locus YDR159W, strain sac3, active compounds read low 0.963 | locus YDR162C, strain NBP2, active compounds read low 0.973 | locus YDR195W, strain ref2 1.04 | locus YDR297W, strain sur2, active compounds read low 1.03 | locus YDR318W, strain mcm21, active compounds read low 0.999 | locus YDR334W, strain swr1, active compounds read low 1.03 | locus YDR335W, strain msn5, active compounds read low 1.04 | locus YDR388W, active compounds read low 1.02 | locus YDR392W, strain spt3, active compounds read low 1.05 | locus YDR502C, strain sam2, active compounds read low 0.994 | locus YEL003W, strain gim4, active compounds read low 1.01 | locus YEL037C, strain rad23, active compounds read low 1.02 | locus YEL061C, strain CIN8 (second series), active compounds read low 1.02 | locus YEL061C, strain CIN8, active compounds read low 0.993 | locus YER015W, strain faa2, active compounds read low 1.02 | locus YER016W, strain bim1, active compounds read low 1.02 | locus YER110C, active compounds read low 0.985 | locus YER111C, strain swi4, active compounds read low 1.02 | locus YER155C, strain BEM2 (second series), active compounds read low 1.03 | locus YER155C, strain BEM2, active compounds read low 0.998 | locus YER167W, strain BCK2, active compounds read low 0.989 | locus YFR010W, strain ubp6, active compounds read low 1.03 | locus YGL078C, strain dbp3, active compounds read low 0.993 | locus YGL086W, strain mad1, active compounds read low 1.01 | locus YGL167C, strain pmr1, active compounds read low 1.02 | locus YGL173C, strain kem1, active compounds read low 1.01 | locus YGL227W, strain vid30, active compounds read low 1.01 | locus YGL240W, strain doc1, active compounds read low 1.03 | locus YGL248W, strain PDE1, active compounds read low 1 | locus YGL253W, strain hxk2, active compounds read low 0.976 | locus YGR135W, strain pre9, active compounds read low 0.929 | locus YGR252W, strain gcn5, active compounds read low 1.04 | locus YHR013C, strain ard1, active compounds read low 1.05 | locus YHR027C, strain rpn1, active compounds read low 0.969 | locus YHR030C, strain SLT2, active compounds read low 0.995 and 0.963 | locus YHR079C, strain IRE1 (second series), active compounds read low 1.01 | locus YHR079C, strain IRE1, active compounds read low 0.925 | locus YHR094C, strain hxt1, active compounds read low 0.983 | locus YHR129C, strain ARP1, active compounds read low 0.999 | locus YHR142W, strain chs7, active compounds read low 1.01 | locus YHR200W, strain rpn10, active compounds read low 0.998 | locus YIL066C, strain RNR3, active compounds read low 0.987 | locus YIL073C, strain SPO22, active compounds read low 0.879 | locus YIL125W, strain kgd1, active compounds read low 0.992 | locus YIR030C, strain dcg1, active compounds read low 0.989 | locus YJL092W, strain hpr5, active compounds read low 1.02 | locus YJL095W, strain BCK1 (second series), active compounds read low 1.03 | locus YJL095W, strain BCK1, active compounds read low 0.995 and 0.989 | locus YJL115W, strain asf1, active compounds read low 1.02 | locus YJL129C, strain trk1, active compounds read low 1.04 | locus YJL134W, strain LCB3, active compounds read low 0.991 | locus YJL154C, strain vps35, active compounds read low 1.02 | locus YJL164C, strain tpk1, active compounds read low 0.996 | locus YJL166W, strain qcr8, active compounds read low 1.04 | locus YJL168C, strain set2, active compounds read low 0.994 | locus YJL187C, strain SWE1 (second series), active compounds read low 1.01 | locus YJL187C, strain SWE1, active compounds read low 1.03 | locus YJR043C, strain POL32, active compounds read low 0.995 | locus YJR066W, strain TOR1, active compounds read low 0.901 | locus YKL009W, strain mrt4, active compounds read low 0.993 | locus YKL068W, active compounds read low 0.985 | locus YKL085W, strain MDH1 (second series), active compounds read low 0.985 | locus YKL085W, strain MDH1, active compounds read low 0.985 | locus YKL160W, strain elf1, active compounds read low 1.02 | locus YKL190W, strain CNB1, active compounds read low 0.998 | locus YKR001C, strain vps1, active compounds read low 0.991 | locus YKR026C, strain gcn3, active compounds read low 1.03 | locus YKR091W, strain srl3, active compounds read low 1.01 | locus YLL001W, strain dnm1, active compounds read low 1.01 | locus YLL026W, active compounds read low 0.975 | locus YLL041C, strain sdh2, active compounds read low 1.02 | locus YLR027C, strain aat2, active compounds read low 1.01 | locus YLR039C, strain RIC1, active compounds read low 1 | locus YLR058C, strain SHM2, active compounds read low 0.988 | locus YLR102C, strain apc9, active compounds read low 0.993 | locus YLR113W, strain HOG1, active compounds read low 0.99 | locus YLR221C, strain rsa3, active compounds read low 0.98 | locus YLR258W, strain gsy2, active compounds read low 1 | locus YLR262C, strain YPT6 (second series), active compounds read low 1.01 | locus YLR262C, strain YPT6, active compounds read low 1.04 | locus YLR268W, strain sec22, active compounds read low 0.996 | locus YLR320W, strain mms22, active compounds read low 1 | locus YLR330W, strain CHS5, active compounds read low 0.993 | locus YLR342W, strain FKS1 (second series), active compounds read low 0.993 | locus YLR342W, strain FKS1, active compounds read low 1.02 | locus YLR357W, strain rsc2, active compounds read low 0.994 | locus YLR370C, strain arc18, active compounds read low 1.02 | locus YLR371W, strain rom2, active compounds read low 1 | locus YLR384C, strain iki3, active compounds read low 1.02 | locus YLR418C, strain cdc73, active compounds read low 0.922 | locus YML016C, strain PPZ1, active compounds read low 0.994 | locus YML032C, strain rad52, active compounds read low 1.01 | locus YML120C, strain ndi1, active compounds read low 1.05 | locus YML124C, strain tub3, active compounds read low 0.993 | locus YMR058W, strain fet3, active compounds read low 0.999 | locus YMR078C, strain ctf18, active compounds read low 0.996 | locus YMR125W, strain sto1, active compounds read low 1.01 | locus YMR129W, active compounds read low 1.01 | locus YMR205C, strain PFK2, active compounds read low 1.01 | locus YMR223W, strain ubp8, active compounds read low 0.959 | locus YMR231W, strain pep5, active compounds read low 1.02 | locus YMR263W, strain SAP30, active compounds read low 1 | locus YMR307W, strain GAS1, active compounds read low 1 | locus YNL067W, strain RPL9B, active compounds read low 1.02 | locus YNL071W, strain lat1, active compounds read low 0.97 | locus YNL153C, strain GIM3, active compounds read low 1.04 | locus YNL183C, strain NPR1, active compounds read low 0.967 | locus YNL209W, strain ssb2, active compounds read low 0.991 | locus YNL233W, strain BNI4, active compounds read low 0.994 | locus YNL248C, strain rpa49, active compounds read low 1.05 | locus YNL250W, strain rad50, active compounds read low 1.01 | locus YNL271C, strain bni1, active compounds read low 0.995 | locus YNL298W, strain CLA4, active compounds read low 1 | locus YNL307C, strain MCK1, active compounds read low 0.989 | locus YNL322C, strain KRE1 (second series), active compounds read low 1.04 | locus YNR049C, strain mso1, active compounds read low 1.02 | locus YNR052C, strain pop2, active compounds read low 0.998 | locus YOL012C, strain htz1 0.785 | locus YOL147C, strain pex11, active compounds read low 0.991 | locus YOR001W, strain rrp6, active compounds read low 1.05 | locus YOR061W, strain CKA2, active compounds read low 0.99 | locus YOR069W, strain VPS5, active compounds read low 0.992 | locus YOR070C, strain gyp1, active compounds read low 1.01 | locus YOR080W, strain dia2, active compounds read low 1.02 | locus YOR083W, strain WHI5, active compounds read low 0.984 | locus YOR106W, strain vam3, active compounds read low 0.962 | locus YOR136W, strain idh2, active compounds read low 1 | locus YOR144C, strain elg1, active compounds read low 0.99 | locus YOR184W, strain ser1, active compounds read low 0.991 | locus YOR231W, strain MKK1, active compounds read low 0.974 | locus YOR265W, strain rbl2, active compounds read low 1.02 | locus YOR270C, strain vph1, active compounds read low 1.05 | locus YOR290C, strain snf2, active compounds read low 1.03 | locus YOR316C, strain cot1, active compounds read low 0.992 | locus YPL051W, strain arl3, active compounds read low 1.02 | locus YPL078C, strain atp4, active compounds read low 1.01 | locus YPL106C, strain sse1, active compounds read low 1.07 | locus YPL240C, strain hsp82, active compounds read low 1.01 | locus YPL256C, strain CLN2, active compounds read low 0.916 | locus YPR119W, strain clb2, active compounds read low 0.998 | locus YPR141C, strain kar3, active compounds read low 0.983 | locus YPR163C, strain tif3, active compounds read low 1 | locus YPR167C, strain met16, active compounds read low 0.992 | strain wtn01, active compounds read low 0.972
